Laboratory results as given in the supplement of paper PMC10849652.
Of roughly 8,800 targets only a part is listed; those with a hit were picked by preference. About 0.5% of all pairs of compound and target were hits. Values without a mark were called inactive.

Assays:
Test in all cases: log2 fold change, soluble protein after heating vs DMSO (PISA); higher = thermal stabilisation; K562 lysate, 10 uM; active = over 0.2 and 3.5 SD of the protein, either way, in both replicates (recomputed)
[1] = compound: CN1CC[C@H](c2c(O)cc(O)c3c(=O)cc(-c4ccccc4Cl)oc23)[C@H](O)C1 [alvocidib]
Method in brief: (§1)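 Quantification was by TMTpro 16plex LC-MS/MS with equalised channel sums, applied to the supernatant after 21,000xg for 90 min. Samples were crude K562 extract at 1 mg/mL protein in PBS pH 7.4 with 1 mM MgCl2, treated with 10 μM compound for 30 min, heated for 3 min across 48°C-58°C, pooled and brought to 0.5% NP-40 at 4°C. Values are log-two fold changes in thermal stability relative to solvent controls, from duplicates.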

[2] = compound: CN1CCc2c(c3ccccc3n2Cc2ccc(C(=O)NO)cc2)C1 [Tubastatin A]
Method in brief: as §1

[3] = compound: CNC(=O)C1=CC=CC=C1NC2=NC(=NC=C2Cl)NC3=C(C=C(C=C3)N4CCOCC4)OC
Method in brief: as §1

[4] = compound: CNC(=O)c1ccc(Nc2ncc(C(F)(F)F)c(NCc3nccnc3N(C)S(C)(=O)=O)n2)cc1 [defactinib]
Method in brief: as §1

[5] = compound: CNc1nc(-c2ccc3c(N)n[nH]c3c2)cc(N2C[C@@H](C(=O)NC3CCCCC3)CC[C@H]2C)n1
Method in brief: as §1

[6] = compound: COC(=O)N[C@@H](C)CNc1nccc(-c2cn(C(C)C)nc2-c2cc(Cl)cc(NS(C)(=O)=O)c2F)n1 [encorafenib]
Method in brief: as §1

[7] = compound: COC(=O)[C@H](CCSC)NC(=O)C1=C(C=C(C=C1)NC[C@H](CS)N)C2=CC=CC=C2
Method in brief: as §1

[8] = compound: COc1cc(Nc2ncc3c(n2)-c2ccc(Cl)cc2C(c2c(F)cccc2OC)=NC3)ccc1C(=O)O [alisertib]
Method in brief: as §1

[9] = compound: COc1cc2nc(-c3cc(F)ccc3O)nc(N[C@@H]3CNC[C@H]3C(C)(C)O)c2cc1OC
Method in brief: as §1

[10] = compound: COc1cc2ncnc(Nc3ccc(F)c(Cl)c3)c2cc1OCCCN1CCOCC1 [gefitinib]
Method in brief: as §1

[11] = compound: CS(=O)(=O)CCNCc1ccc(-c2ccc3ncnc(Nc4ccc(OCc5cccc(F)c5)c(Cl)c4)c3c2)o1 [lapatinib]
Method in brief: as §1

[12] = compound: CS(=O)(=O)N1CCN(Cc2cc3nc(-c4cccc5[nH]ncc45)nc(N4CCOCC4)c3s2)CC1 [pictilisib]
Method in brief: as §1

[13] = compound: C[C@@H](Oc1cc(-c2cnn(C3CCNCC3)c2)cnc1N)c1c(Cl)ccc(F)c1Cl [crizotinib]
Method in brief: as §1

[14] = compound: C[C@H](C1=CC=C(C=C1)C(=O)NC2=C3C=CNC3=NC=C2)N
Method in brief: as §1

[15] = compound: C[C@H](Nc1ncnc2nc[nH]c12)c1cc2cccc(Cl)c2c(=O)n1-c1ccccc1 [duvelisib]
Method in brief: as §1

[16] = compound: Cc1cc(Nc2cc(CN3CCOCC3)c3nc(C)c(Cc4ccc(Cl)cc4F)n3n2)n[nH]1 [gandotinib]
Method in brief: as §1

[17] = compound: Cc1cc(Nc2cc(N3CCN(C)CC3)nc(Sc3ccc(NC(=O)C4CC4)cc3)n2)n[nH]1 [tozasertib]
Method in brief: as §1

[18] = compound: Cc1ccc(-n2nc(C(C)(C)C)cc2NC(=O)Nc2ccc(OCCN3CCOCC3)c3ccccc23)cc1 [doramapimod]
Method in brief: as §1

[19] = compound: Cc1ccc(NC(=O)c2ccc(CN3CC[C@H](N(C)C)C3)c(C(F)(F)F)c2)cc1Nc1nccc(-c2cncnc2)n1 [bafetinib]
Method in brief: as §1

[20] = compound: Cc1cccc(CC(=O)N2CCc3c2ccc(-c2cn(C)c4ncnc(N)c24)c3F)n1
Method in brief: as §1

UniProt Q5HYI8, sequence (Q5HYI8 whole entry, looked up): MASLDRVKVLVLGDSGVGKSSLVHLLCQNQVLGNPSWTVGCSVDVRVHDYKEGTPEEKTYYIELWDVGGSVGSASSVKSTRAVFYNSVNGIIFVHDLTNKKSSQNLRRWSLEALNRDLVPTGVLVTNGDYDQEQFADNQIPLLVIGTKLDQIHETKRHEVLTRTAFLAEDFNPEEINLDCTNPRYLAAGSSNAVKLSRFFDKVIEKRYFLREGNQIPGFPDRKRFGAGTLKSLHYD
UniProt Q6GYQ0, sequence (Q6GYQ0 whole entry, looked up): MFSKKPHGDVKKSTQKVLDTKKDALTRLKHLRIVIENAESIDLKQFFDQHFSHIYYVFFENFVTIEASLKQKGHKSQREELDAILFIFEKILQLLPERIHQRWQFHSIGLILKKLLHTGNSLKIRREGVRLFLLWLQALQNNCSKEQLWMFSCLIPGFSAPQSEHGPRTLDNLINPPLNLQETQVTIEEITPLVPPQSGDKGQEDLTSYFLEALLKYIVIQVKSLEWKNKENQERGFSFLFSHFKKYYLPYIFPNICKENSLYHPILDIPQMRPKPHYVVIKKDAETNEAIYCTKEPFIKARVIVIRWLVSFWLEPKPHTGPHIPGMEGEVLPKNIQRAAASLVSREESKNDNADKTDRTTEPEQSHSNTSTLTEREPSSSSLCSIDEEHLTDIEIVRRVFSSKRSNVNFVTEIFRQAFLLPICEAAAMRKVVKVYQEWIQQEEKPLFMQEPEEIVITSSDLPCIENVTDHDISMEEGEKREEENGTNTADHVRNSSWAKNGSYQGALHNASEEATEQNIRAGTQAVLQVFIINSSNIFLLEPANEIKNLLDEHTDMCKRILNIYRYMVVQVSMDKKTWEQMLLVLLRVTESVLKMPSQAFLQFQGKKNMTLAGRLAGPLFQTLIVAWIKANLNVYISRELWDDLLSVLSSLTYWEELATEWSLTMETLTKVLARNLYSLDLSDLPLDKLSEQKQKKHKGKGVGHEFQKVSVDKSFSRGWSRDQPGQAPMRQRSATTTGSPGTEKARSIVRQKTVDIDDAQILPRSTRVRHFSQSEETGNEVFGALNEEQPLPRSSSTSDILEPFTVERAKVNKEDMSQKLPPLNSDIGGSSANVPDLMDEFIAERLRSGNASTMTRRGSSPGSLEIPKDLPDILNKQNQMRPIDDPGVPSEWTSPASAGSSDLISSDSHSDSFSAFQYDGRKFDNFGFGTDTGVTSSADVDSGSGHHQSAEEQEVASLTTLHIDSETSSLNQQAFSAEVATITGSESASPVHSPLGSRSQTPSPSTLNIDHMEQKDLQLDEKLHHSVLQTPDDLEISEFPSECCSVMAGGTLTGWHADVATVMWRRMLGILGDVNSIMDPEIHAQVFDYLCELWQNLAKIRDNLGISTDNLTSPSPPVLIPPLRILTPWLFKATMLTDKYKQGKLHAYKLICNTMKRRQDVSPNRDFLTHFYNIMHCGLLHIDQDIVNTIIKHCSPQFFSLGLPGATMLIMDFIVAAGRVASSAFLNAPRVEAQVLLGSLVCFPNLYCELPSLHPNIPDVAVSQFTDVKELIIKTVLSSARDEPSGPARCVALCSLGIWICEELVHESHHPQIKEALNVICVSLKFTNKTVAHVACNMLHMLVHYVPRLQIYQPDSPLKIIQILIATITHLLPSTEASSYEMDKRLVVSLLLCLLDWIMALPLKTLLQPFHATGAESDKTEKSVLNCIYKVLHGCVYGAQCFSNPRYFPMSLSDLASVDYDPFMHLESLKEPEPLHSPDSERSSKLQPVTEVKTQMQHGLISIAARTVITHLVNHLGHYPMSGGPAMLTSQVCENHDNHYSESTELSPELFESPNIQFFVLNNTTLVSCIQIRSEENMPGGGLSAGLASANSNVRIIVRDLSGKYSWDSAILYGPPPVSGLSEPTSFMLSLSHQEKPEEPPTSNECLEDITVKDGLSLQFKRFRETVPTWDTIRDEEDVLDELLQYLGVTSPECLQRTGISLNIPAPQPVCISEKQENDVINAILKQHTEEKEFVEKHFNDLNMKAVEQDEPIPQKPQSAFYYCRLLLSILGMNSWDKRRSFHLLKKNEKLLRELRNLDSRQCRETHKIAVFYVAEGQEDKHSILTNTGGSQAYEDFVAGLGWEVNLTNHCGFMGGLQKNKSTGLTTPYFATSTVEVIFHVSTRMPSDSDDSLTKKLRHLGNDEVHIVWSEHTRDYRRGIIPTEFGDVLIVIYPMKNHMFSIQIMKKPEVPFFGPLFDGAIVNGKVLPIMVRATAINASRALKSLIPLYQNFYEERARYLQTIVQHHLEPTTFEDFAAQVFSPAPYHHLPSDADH
UniProt Q99574, sequence (Q99574 whole entry, looked up): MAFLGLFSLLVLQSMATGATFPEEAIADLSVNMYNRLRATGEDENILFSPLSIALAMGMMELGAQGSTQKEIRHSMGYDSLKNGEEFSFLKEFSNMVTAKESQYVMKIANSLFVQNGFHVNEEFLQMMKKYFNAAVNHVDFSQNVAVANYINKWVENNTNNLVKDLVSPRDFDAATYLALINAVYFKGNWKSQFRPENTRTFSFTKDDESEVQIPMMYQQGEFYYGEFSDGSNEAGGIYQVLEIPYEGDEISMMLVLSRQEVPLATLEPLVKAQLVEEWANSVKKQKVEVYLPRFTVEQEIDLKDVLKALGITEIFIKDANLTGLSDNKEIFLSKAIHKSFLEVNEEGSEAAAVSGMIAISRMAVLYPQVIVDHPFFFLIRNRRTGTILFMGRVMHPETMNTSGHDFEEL
UniProt Q99643, sequence (Q99643 whole entry, looked up): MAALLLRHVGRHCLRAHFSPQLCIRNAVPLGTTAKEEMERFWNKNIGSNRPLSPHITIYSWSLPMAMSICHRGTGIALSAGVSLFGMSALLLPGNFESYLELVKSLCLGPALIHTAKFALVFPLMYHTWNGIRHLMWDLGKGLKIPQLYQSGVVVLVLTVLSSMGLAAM
UniProt Q9Y6B6, sequence (Q9Y6B6 whole entry, looked up): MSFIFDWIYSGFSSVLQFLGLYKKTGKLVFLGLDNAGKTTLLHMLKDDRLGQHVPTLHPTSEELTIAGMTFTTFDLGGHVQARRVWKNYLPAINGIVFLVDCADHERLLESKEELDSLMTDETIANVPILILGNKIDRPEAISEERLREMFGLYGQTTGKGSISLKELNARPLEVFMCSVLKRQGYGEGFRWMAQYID
UniProt Q4ADV7, sequence (Q4ADV7 whole entry, looked up): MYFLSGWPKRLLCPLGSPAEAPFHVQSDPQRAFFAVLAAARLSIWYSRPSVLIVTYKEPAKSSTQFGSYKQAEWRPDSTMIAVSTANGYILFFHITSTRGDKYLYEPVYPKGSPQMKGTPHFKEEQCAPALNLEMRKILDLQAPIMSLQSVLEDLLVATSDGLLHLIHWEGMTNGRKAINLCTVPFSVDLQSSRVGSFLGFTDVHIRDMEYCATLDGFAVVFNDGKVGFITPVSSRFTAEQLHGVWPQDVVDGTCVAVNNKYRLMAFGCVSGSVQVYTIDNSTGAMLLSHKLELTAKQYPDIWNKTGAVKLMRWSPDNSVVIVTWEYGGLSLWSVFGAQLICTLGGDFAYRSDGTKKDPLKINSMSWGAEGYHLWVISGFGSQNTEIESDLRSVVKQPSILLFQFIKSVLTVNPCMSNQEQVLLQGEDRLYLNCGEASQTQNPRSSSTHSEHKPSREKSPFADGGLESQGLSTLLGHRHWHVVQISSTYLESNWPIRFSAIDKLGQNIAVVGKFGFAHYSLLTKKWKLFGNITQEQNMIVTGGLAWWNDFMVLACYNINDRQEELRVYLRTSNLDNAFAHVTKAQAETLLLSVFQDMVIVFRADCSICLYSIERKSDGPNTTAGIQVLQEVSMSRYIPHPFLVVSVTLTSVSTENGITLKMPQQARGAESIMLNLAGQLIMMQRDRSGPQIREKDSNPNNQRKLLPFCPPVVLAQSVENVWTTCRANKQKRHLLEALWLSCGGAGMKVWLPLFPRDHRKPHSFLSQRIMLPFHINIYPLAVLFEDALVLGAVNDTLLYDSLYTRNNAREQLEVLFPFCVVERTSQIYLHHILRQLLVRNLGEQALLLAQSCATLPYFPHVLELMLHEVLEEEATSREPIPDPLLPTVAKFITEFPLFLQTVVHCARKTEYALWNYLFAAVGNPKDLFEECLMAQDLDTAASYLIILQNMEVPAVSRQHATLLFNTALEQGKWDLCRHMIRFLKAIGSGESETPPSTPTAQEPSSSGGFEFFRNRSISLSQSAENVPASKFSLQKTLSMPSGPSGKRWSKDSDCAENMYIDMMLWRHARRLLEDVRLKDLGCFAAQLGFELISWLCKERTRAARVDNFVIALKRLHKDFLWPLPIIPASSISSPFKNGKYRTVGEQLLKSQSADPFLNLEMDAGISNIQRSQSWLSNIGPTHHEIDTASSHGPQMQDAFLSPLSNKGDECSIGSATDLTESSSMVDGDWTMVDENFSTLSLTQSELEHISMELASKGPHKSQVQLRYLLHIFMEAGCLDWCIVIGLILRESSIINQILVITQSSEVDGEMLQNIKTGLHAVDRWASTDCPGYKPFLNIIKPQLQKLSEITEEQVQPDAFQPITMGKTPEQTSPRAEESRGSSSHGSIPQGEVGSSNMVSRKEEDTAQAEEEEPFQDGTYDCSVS
UniProt Q7Z6M1, sequence (Q7Z6M1 whole entry, looked up): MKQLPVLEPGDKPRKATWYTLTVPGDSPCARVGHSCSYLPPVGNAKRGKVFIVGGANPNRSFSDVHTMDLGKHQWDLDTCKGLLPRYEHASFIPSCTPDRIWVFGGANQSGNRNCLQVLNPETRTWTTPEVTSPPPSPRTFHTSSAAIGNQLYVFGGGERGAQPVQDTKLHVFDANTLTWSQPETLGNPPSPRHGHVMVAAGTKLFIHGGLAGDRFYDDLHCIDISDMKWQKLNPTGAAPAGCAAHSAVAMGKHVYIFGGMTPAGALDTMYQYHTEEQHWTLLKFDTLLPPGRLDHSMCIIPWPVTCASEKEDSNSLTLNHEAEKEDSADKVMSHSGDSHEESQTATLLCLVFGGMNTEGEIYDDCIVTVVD

Target	log2 fold change [1]	log2 fold change [2]	log2 fold change [3]	log2 fold change [4]	log2 fold change [5]	log2 fold change [6]	log2 fold change [7]	log2 fold change [8]	log2 fold change [9]	log2 fold change [10]	log2 fold change [11]	log2 fold change [12]	log2 fold change [13]	log2 fold change [14]	log2 fold change [15]	log2 fold change [16]	log2 fold change [17]	log2 fold change [18]	log2 fold change [19]	log2 fold change [20]
SDHC (UniProt Q99643)	-0.114	-0.056	0.047	0.146	0.097	0.034	0.055	0.018	-0.007	0.011	0.002	0.071	0.032	-0.244	0.004	0.179	-0.067	0.016	-0.004	0.133
SERPINI1 (UniProt Q99574)	-0.031	0.015	-0.001	0.019	-0.042	0.02	-0.074	-0.064	0.013	0.048	0.034	-0.061	0.001	0.036	0.007	0.055	0.014	-0.042	-0.065	0.04
RTN4IP1 (UniProt Q8WWV3)	0.042	-0.079	0.036	-0.014	0	-0.021	0.003	-0.111	0.019	0.196	-0.02	0.017	-0.021	0.056	0.072	-0.057	0.009	-0.016	0.059	-0.048
RIC1 (UniProt Q4ADV7)	0.014	-0.051	0.029	-0.12	0.02	0.037	-0.13	0.017	-0.073	0.024	0.016	-0.02	-0.06	-0.032	-0.048	-0.092	0.01	0.026	0.3 (active)	0.108
RABEPK (UniProt Q7Z6M1)	0.03	-0.048	0.004	0.014	-0.025	0.004	0.032	0.002	0	0.01	0.003	-0.016	-0.008	-0.069	0.018	0.007	-0.033	0.005	0.024	0.04
RABL3 (UniProt Q5HYI8)	-0.023	-0.193	0.154	0	-0.021	0.02	-0.01	-0.036	-0.038	0.005	0.036	-0.028	-0.102	-0.017	0.198	-0.097	-0.003	0.085	-0.05	0.031
SAR1B (UniProt Q9Y6B6)	0.032	0.176	0.199	0.05	0.147	0.203	0.052	0.128	0.145	0.015	0.122	0.036	-0.056	-0.031	0.004	0.44 (active)	-0.005	0.578 (active)	-0.079	0.08
RALGAPA1 isoform 6 (UniProt Q6GYQ0)	-0.102	0.033	0.007	0.069	0.003	0.016	0.094	-0.029	0.047	0.056	-0.075	-0.157	0.036	-0.28 (active)	0.074	0.257	-0.006	0.062	-0.026	0.321
